# Measured values as given in PubChem BioAssay.
# Unmarked numbers belong to inactive results. The source made the active and inactive calls.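 The calls were made as follows, unless noted: active = growth inhibition above 50% at the single 2 µM test dose, taken to imply half-maximal potency below 2 µM; inactive = the rest.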
# Experiment: antimalarial activity against Dd2 strain (AID 2302);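 also: 0% = DMSO untreated growth and 100% = chloroquine plus artemisinin killed control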
# Conditions: P. falciparum Dd2 in RBCs, LDH growth readout, 72 h; at 2 µM; hits give high values
row,SMILES,growth inhibition
1,CNc1ccc(CNCc2cccc(-c3ccc(-c4nc5c(C)cccc5[nH]4)cc3)c2)cc1,83% (active)
2,COc1ccc(C2C(C(=O)Nc3cc(C)ccc3OC)c3ccccc3C(=O)N2C)cc1 (stereo not given),3%
3,N#Cc1ccccc1Sc1ccccc1C(=O)Nc1ccc2ccccc2n1,85% (active)
4,COc1ccc2nccc([C@@H](O)CN3CCC(NC(=O)c4ccc(Cl)c([N+](=O)[O-])c4)CC3)c2c1,43%
5,O=C(Nc1cccc(-c2cccc(-c3nc4ccc(C(F)(F)F)cc4[nH]3)c2)c1)c1ccncc1,61% (active)
6,O=C(Nc1ccccc1)c1nn(CCCN2CCC(N3CCCC3)CC2)cc1-c1ccc(Cl)c(Cl)c1,98% (active)
7,CC(=O)NC(c1cccs1)c1cc(Cl)c2cccnc2c1O (stereo not given),93% (active)
8,COc1cc(NC(=O)N2CCc3ccc(OCCN4CCCCC4)cc32)cc(C(F)(F)F)c1,93% (active)
9,Cc1cc(N[C@@H](Cc2ccccc2)C(=O)NCCOc2ccccc2)nc(NCCOc2ccccc2)n1,24%
10,Cc1nc(-c2ccc(-c3ccc(NC(=O)c4coc5ccc(N6C[C@@H](C)N(C)[C@@H](C)C6)cc45)cc3)c(C)c2)no1,46%
11,N#Cc1ccc2c(c1)CCN(CCC1CCC(NC(=O)/C=C/c3cc(Br)cs3)CC1)CC2 (stereo not given),1%
12,CN1CCN(c2ccnc3ccc(NC(=O)Nc4ccccc4Br)cc23)CC1,95% (active)
13,Cc1nc2ccc3ccc(CNc4ccc5c(c4)CN([C@H](CCC(=O)O)C(=O)O)C5=O)cc3c2c(=O)[nH]1,90% (active)
14,CCCC(=O)NC(c1ccc(C(C)C)cc1)c1ccc2cccnc2c1O (stereo not given),37%
15,COc1ccc2nccc([C@@H](O)CN3CCC(NCCOc4cccc(F)c4F)CC3)c2c1,85% (active)
16,Cc1cc(N[C@@H](CC(C)C)C(=O)NCc2cccc(F)c2)nc(NCCc2ccc(F)cc2)n1,6%
17,COCCn1c(-c2nc(-c3ccc(F)cc3)cnc2N)nc2ccccc21,98% (active)
18,C=CCc1cc(Br)ccc1OCCCON1C(N)=NC(N)=NC1(C)C,97% (active)
19,O=C(Nc1ccnc2ccccc12)NC1CCN(Cc2ccccc2)CC1,43%
20,O=C(/C=C/c1ccc(Cl)c(Cl)c1)NC1CCC(CN2CCC(c3coc4ccccc34)CC2)CC1 (stereo not given),41%

row,SMILES,growth inhibition
1,Oc1cccc(Nc2nc(NCc3ccco3)c3ccccc3n2)c1,74% (active)
2,CN(C)C(=NCCCCCCN=C(/N=C(/N)Nc1ccc(Cl)cc1)N(C)C)/N=C(/N)Nc1ccc(Cl)cc1,98% (active)
3,CC1CCC2(CC1)N=C(N)N=C(N)N2OCc1ccc(Br)c2ccccc12 (stereo not given),40%
4,O=S(=O)(NCCN1CCCC1)c1cccc(-c2cccc(CNCc3ccc(F)cc3)c2)c1,73% (active)
5,COc1ccc2nccc([C@@H](O)CN3CCC(NC(=O)/C=C/c4ccc(Cl)c(C(F)(F)F)c4)CC3)c2c1,89% (active)
6,Clc1ccc2c(N3CCCNCC3)ccnc2c1,99% (active)
7,c1ccc(Cn2nnnc2-c2cccc(Nc3ccnc4cc(-c5nccs5)ccc34)c2)cc1,46%
8,CC(C)Oc1cc2c(cc1NS(=O)(=O)c1ccc(-c3cccs3)cc1)CCN(C)CC2,9%
9,Cc1cc([N+](=O)[O-])ccc1N1CCN(CCCCNC(=O)c2ccc(NC(=O)c3ccc(Cl)cc3)cc2)CC1,-1%
10,CC1CCC(NCc2c(O)ccc3ccccc23)CC1 (stereo not given),77% (active)
11,CCNc1cc(C(=O)N[C@@H](Cc2cc(F)cc(F)c2)[C@H](O)CNCc2cccc(C(F)(F)F)c2)cc(N2CCCCS2(=O)=O)c1,80% (active)
12,CCc1ccc(NC(=O)c2cccc(CN3CCCN(CC4CCCCC4)CC3)c2)cc1,41%
13,CC1(C)N=C(NC(=O)Nc2ccc([N+](=O)[O-])cc2)N=C(N)N1OCc1cccc2ccccc12,21%
14,O=C(Nc1ccc(Cl)cc1)NC1CCN(CCCCCNC(=O)[C@@H]2C[C@H]2c2ccc(Cl)c(Cl)c2)CC1,18%
15,O=C(NC1CCCCCC1)C1CCCN(C(=O)c2ccc(O)c(-c3ccc(Cl)c(Cl)c3)c2)C1 (stereo not given),21%
16,O=C(Nc1ccc2c(c1)CCC2)c1nc(N2CCN(c3ccncc3)CC2)ccc1Cl,97% (active)
17,CCNc1cc(C(=O)N[C@@H](Cc2ccccc2)[C@H](O)CNC2(Cc3cccc(Cl)c3)CCC2)cc(N2CCCCS2(=O)=O)c1,83% (active)
18,COc1ccc(-c2ccc(CNC3Cc4ccccc4C3)cc2)cc1S(=O)(=O)NCCN1CCCC1,99% (active)
19,N#Cc1ccc2c(c1)CCN(CCC1CCC(Nc3ncnc4ccccc34)CC1)C2 (stereo not given),96% (active)
20,Cc1[nH]c(C)c(-c2ccc(-c3ccc(Cl)cc3)nc2)c(=O)c1Cl,96% (active)

# Experiment: HepG2 cytotoxicity, primary screen, cytotoxicity control for P. falciparum antimalarial project, cell-based, ATP luminescence (AID 2303;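 active = inhibition above 50%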;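 also: 0% = DMSO wells and 100% = digitonin-killed cells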)
# Conditions: HepG2 viability, 24-48 h, at 10 µM, hits give high values
row,SMILES,inhibition
1,CNc1ccc(CNCc2cccc(-c3ccc(-c4nc5c(C)cccc5[nH]4)cc3)c2)cc1,26%
2,COc1ccc(C2C(C(=O)Nc3cc(C)ccc3OC)c3ccccc3C(=O)N2C)cc1 (stereo not given),3%
3,N#Cc1ccccc1Sc1ccccc1C(=O)Nc1ccc2ccccc2n1,-3%
4,COc1ccc2nccc([C@@H](O)CN3CCC(NC(=O)c4ccc(Cl)c([N+](=O)[O-])c4)CC3)c2c1,14%
5,O=C(Nc1cccc(-c2cccc(-c3nc4ccc(C(F)(F)F)cc4[nH]3)c2)c1)c1ccncc1,52% (active)
6,O=C(Nc1ccccc1)c1nn(CCCN2CCC(N3CCCC3)CC2)cc1-c1ccc(Cl)c(Cl)c1,31%
7,CC(=O)NC(c1cccs1)c1cc(Cl)c2cccnc2c1O (stereo not given),65% (active)
8,COc1cc(NC(=O)N2CCc3ccc(OCCN4CCCCC4)cc32)cc(C(F)(F)F)c1,9%
9,Cc1cc(N[C@@H](Cc2ccccc2)C(=O)NCCOc2ccccc2)nc(NCCOc2ccccc2)n1,-1%
10,Cc1nc(-c2ccc(-c3ccc(NC(=O)c4coc5ccc(N6C[C@@H](C)N(C)[C@@H](C)C6)cc45)cc3)c(C)c2)no1,21%
11,N#Cc1ccc2c(c1)CCN(CCC1CCC(NC(=O)/C=C/c3cc(Br)cs3)CC1)CC2 (stereo not given),3%
12,CN1CCN(c2ccnc3ccc(NC(=O)Nc4ccccc4Br)cc23)CC1,4%
13,Cc1nc2ccc3ccc(CNc4ccc5c(c4)CN([C@H](CCC(=O)O)C(=O)O)C5=O)cc3c2c(=O)[nH]1,38%
14,CCCC(=O)NC(c1ccc(C(C)C)cc1)c1ccc2cccnc2c1O (stereo not given),50% (active)
15,COc1ccc2nccc([C@@H](O)CN3CCC(NCCOc4cccc(F)c4F)CC3)c2c1,9%
16,Cc1cc(N[C@@H](CC(C)C)C(=O)NCc2cccc(F)c2)nc(NCCc2ccc(F)cc2)n1,0%
17,COCCn1c(-c2nc(-c3ccc(F)cc3)cnc2N)nc2ccccc21,16%
18,C=CCc1cc(Br)ccc1OCCCON1C(N)=NC(N)=NC1(C)C,61% (active)
19,O=C(Nc1ccnc2ccccc12)NC1CCN(Cc2ccccc2)CC1,18%
20,O=C(/C=C/c1ccc(Cl)c(Cl)c1)NC1CCC(CN2CCC(c3coc4ccccc34)CC2)CC1 (stereo not given),40%

row,SMILES,inhibition
1,Oc1cccc(Nc2nc(NCc3ccco3)c3ccccc3n2)c1,9%
2,CN(C)C(=NCCCCCCN=C(/N=C(/N)Nc1ccc(Cl)cc1)N(C)C)/N=C(/N)Nc1ccc(Cl)cc1,11%
3,CC1CCC2(CC1)N=C(N)N=C(N)N2OCc1ccc(Br)c2ccccc12 (stereo not given),46%
4,O=S(=O)(NCCN1CCCC1)c1cccc(-c2cccc(CNCc3ccc(F)cc3)c2)c1,41%
5,COc1ccc2nccc([C@@H](O)CN3CCC(NC(=O)/C=C/c4ccc(Cl)c(C(F)(F)F)c4)CC3)c2c1,11%
6,Clc1ccc2c(N3CCCNCC3)ccnc2c1,11%
7,c1ccc(Cn2nnnc2-c2cccc(Nc3ccnc4cc(-c5nccs5)ccc34)c2)cc1,51% (active)
8,CC(C)Oc1cc2c(cc1NS(=O)(=O)c1ccc(-c3cccs3)cc1)CCN(C)CC2,9%
9,Cc1cc([N+](=O)[O-])ccc1N1CCN(CCCCNC(=O)c2ccc(NC(=O)c3ccc(Cl)cc3)cc2)CC1,33%
10,CC1CCC(NCc2c(O)ccc3ccccc23)CC1 (stereo not given),13%
11,CCNc1cc(C(=O)N[C@@H](Cc2cc(F)cc(F)c2)[C@H](O)CNCc2cccc(C(F)(F)F)c2)cc(N2CCCCS2(=O)=O)c1,1%
12,CCc1ccc(NC(=O)c2cccc(CN3CCCN(CC4CCCCC4)CC3)c2)cc1,62% (active)
13,CC1(C)N=C(NC(=O)Nc2ccc([N+](=O)[O-])cc2)N=C(N)N1OCc1cccc2ccccc12,35%
14,O=C(Nc1ccc(Cl)cc1)NC1CCN(CCCCCNC(=O)[C@@H]2C[C@H]2c2ccc(Cl)c(Cl)c2)CC1,51% (active)
15,O=C(NC1CCCCCC1)C1CCCN(C(=O)c2ccc(O)c(-c3ccc(Cl)c(Cl)c3)c2)C1 (stereo not given),5%
16,O=C(Nc1ccc2c(c1)CCC2)c1nc(N2CCN(c3ccncc3)CC2)ccc1Cl,55% (active)
17,CCNc1cc(C(=O)N[C@@H](Cc2ccccc2)[C@H](O)CNC2(Cc3cccc(Cl)c3)CCC2)cc(N2CCCCS2(=O)=O)c1,22%
18,COc1ccc(-c2ccc(CNC3Cc4ccccc4C3)cc2)cc1S(=O)(=O)NCCN1CCCC1,30%
19,N#Cc1ccc2c(c1)CCN(CCC1CCC(Nc3ncnc4ccccc34)CC1)C2 (stereo not given),65% (active)
20,Cc1[nH]c(C)c(-c2ccc(-c3ccc(Cl)cc3)nc2)c(=O)c1Cl,8%
